The values below come from PubChem BioAssay (NCI).

Compounds without any hit were thinned out: in the full panel of roughly 79,000, 15% have a hit. Values without a mark were called inactive. Active and inactive are the calls of the source. Cut-off read from the data, not from the text of the source: active = growth inhibition above about 70%; inactive = the rest.

Experiment [1] can be described thus: NCI Yeast Anticancer Drug Screen. Data for the rad50 strain (AID 155).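 Note: 0% = growth of vehicle-only cultures of the same strain.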 The conditions noted are these: S. cerevisiae rad50 strain growth inhibition, stronger effect = higher value. In outline: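 Relative growth inhibition (compound vs vehicle) was measured in yeast with a defined repair-gene alteration.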
Experiment [2] is described as follows: NCI Yeast Anticancer Drug Screen. Data for the mec2-1 strain (AID 157). The following applies: S. cerevisiae mec2-1 strain, stronger effect = higher value. In outline:
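Using mec2-1 yeast: add compound, measure growth, express inhibition versus vehicle-treated cultures.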

A short description of experiment [3]: NCI Yeast Anticancer Drug Screen. Data for the sgs1 mgt1 strain (AID 161).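 Note: 0% = growth of cultures given vehicle only.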 The conditions noted are these: S. cerevisiae sgs1 mgt1 strain, stronger effect = higher value. In outline:
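Compounds are added to genetically altered yeast, and growth is compared with cultures given vehicle alone to give percent inhibition.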

Experiment [4] in a line: NCI Yeast Anticancer Drug Screen. Data for the cln2 rad14 strain (AID 165).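 Note: 0% = growth equal to vehicle treated cultures.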 The following applies: S. cerevisiae cln2 rad14 strain, stronger effect = higher value. The method in brief: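 Yeast strain cln2 rad14, bearing defects in cell cycle control and DNA repair, serves as the test system; values reflect growth inhibition compared with vehicle.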
The nature of experiment [5]: NCI Yeast Anticancer Drug Screen. Data for the bub3 strain (AID 167). The conditions noted are these: S. cerevisiae bub3 mutant strain, stronger effect = higher value. In outline:
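Screening used yeast with an engineered genetic alteration affecting cell cycle control. Compound-exposed cultures were compared with vehicle cultures, and reduced growth was taken as inhibition.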

The nature of experiment [6]: NCI Yeast Anticancer Drug Screen. Data for the mlh1 rad18 strain (AID 175). The conditions noted are these: S. cerevisiae mlh1 rad18 strain growth inhibition, stronger effect = higher value. The method in brief:
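Steps: expose repair-defective yeast to compound; measure growth; express inhibition against vehicle-treated controls.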

[7] abbreviates: at 5.0 µM (retest, dose inferred, filed as 0.5).
Where [8] appears, read: at 50.0 µM (retest, dose inferred, filed as 5.0).

For the compound `CC/C(=N\NS(=O)(=O)c1ccc(C)cc1)c1cccc(OC)c1`, the growth inhibition in experiment [1] (setting [7]) is 34%; in experiment [1] (setting [8]) it was 47%; in experiment [1] (at 50.0 µM) it was 69.6%; in experiment [2] (setting [7]), 12%; in experiment [2] (setting [8]) it was 37%; in experiment [2] (at 50.0 µM) it was 40.6%. The growth inhibition in experiment [3] (setting [7]) is 50%; in experiment [3] (setting [8]), 90% (active); in experiment [3] (at 50.0 µM), 88.8% (active); in experiment [4] (setting [7]), 37%; in experiment [4] (setting [8]) it was 78% (active); in experiment [4] (at 50.0 µM), 51.2%. In addition, the growth inhibition in experiment [5] (setting [7]) was 43%; in experiment [5] (setting [8]) it was 86% (active); in experiment [5] (at 50.0 µM) it was 36.6%; in experiment [6] (setting [7]) it was 36%; in experiment [6] (setting [8]), 87% (active); in experiment [6] (at 50.0 µM) it was 92.2% (active).

For `O=C(O)C1CC2C3(Cl)C(Cl)=C(Cl)C(Cl)C2(CC1c1c2ccc(=O)c(O)c-2oc2c(O)c(O)ccc12)C3(Cl)Cl` (configuration not stated), the growth inhibition in experiment [1] (setting [7]) is 5%; in experiment [1] (setting [8]) it was 96% (active); in experiment [1] (at 50.0 µM), 49.9%; in experiment [2] (setting [7]), 21%; in experiment [2] (setting [8]) it was 97% (active); in experiment [2] (at 50.0 µM), 49.6%. In addition, the growth inhibition was 3% in experiment [3] (setting [7]); 97% (active) in experiment [3] (setting [8]); -0.25% in experiment [3] (at 50.0 µM); 9% in experiment [4] (setting [7]); 93% (active) in experiment [4] (setting [8]); 53.2% in experiment [4] (at 50.0 µM). The growth inhibition in experiment [5] (setting [7]) was -2%; in experiment [5] (setting [8]), 96% (active); in experiment [5] (at 50.0 µM) it was 46.2%; in experiment [6] (setting [7]), 4%; in experiment [6] (setting [8]) it was 95% (active); in experiment [6] (at 50.0 µM), 51.5%.

On to `COc1cnn(-c2ccccc2)c(=O)c1SCc1ccc(Cl)c(Cl)c1`, for which the growth inhibition in experiment [1] (setting [7]) was -3%; in experiment [1] (setting [8]), 7%; in experiment [1] (at 50.0 µM) it was 42.5%; in experiment [2] (setting [7]) it was -3%; in experiment [2] (setting [8]), 33%; in experiment [2] (at 50.0 µM), 7.95%. The growth inhibition was 1% in experiment [3] (setting [7]); 62% in experiment [3] (setting [8]); 71.2% (active) in experiment [3] (at 50.0 µM); -6% in experiment [4] (setting [7]); 23% in experiment [4] (setting [8]); 49.9% in experiment [4] (at 50.0 µM). Moreover, the growth inhibition was 2% in experiment [5] (setting [7]); 51% in experiment [5] (setting [8]); 53% in experiment [5] (at 50.0 µM); -4% in experiment [6] (setting [7]); 25% in experiment [6] (setting [8]); 37.4% in experiment [6] (at 50.0 µM).

Take `CCOC(=O)c1c(C)[nH]c(CO)c1C`: the growth inhibition in experiment [1] (setting [7]) was -1%; in experiment [1] (setting [8]), 14%; in experiment [1] (at 50.0 µM) it was 28.1%; in experiment [2] (setting [7]), 6%; in experiment [2] (setting [8]), 20%; in experiment [2] (at 50.0 µM) it was 38%. For the same compound, the growth inhibition in experiment [3] (setting [7]) is 2%; in experiment [3] (setting [8]) it was 24%; in experiment [3] (at 50.0 µM), 43.1%; in experiment [4] (setting [7]), 4%; in experiment [4] (setting [8]) it was 0%; in experiment [4] (at 50.0 µM) it was 31.8%. The growth inhibition is 4% in experiment [5] (setting [7]); 8% in experiment [5] (setting [8]); 34% in experiment [5] (at 50.0 µM); -1% in experiment [6] (setting [7]); 13% in experiment [6] (setting [8]); 65.5% in experiment [6] (at 50.0 µM).

Regarding `COC(=O)c1nc(=S)[nH]c(C(=O)OC)c1C(=O)c1ccc2ccccc2c1`, the growth inhibition in experiment [1] (setting [7]) is 26%; in experiment [1] (setting [8]), 96% (active); in experiment [1] (at 50.0 µM), 94.5% (active); in experiment [2] (setting [7]) it was 9%; in experiment [2] (setting [8]) it was 97% (active); in experiment [2] (at 50.0 µM), 71.5% (active). Also, the growth inhibition in experiment [3] (setting [7]) was 0%; in experiment [3] (setting [8]) it was 97% (active); in experiment [3] (at 50.0 µM), 93.3% (active); in experiment [4] (setting [7]), 8%; in experiment [4] (setting [8]), 96% (active); in experiment [4] (at 50.0 µM), 25.8%. Besides, the growth inhibition in experiment [5] (setting [7]) was 13%; in experiment [5] (setting [8]), 98% (active); in experiment [5] (at 50.0 µM), 71.1% (active); in experiment [6] (setting [7]) it was 16%; in experiment [6] (setting [8]), 98% (active); in experiment [6] (at 50.0 µM) it was 94.5% (active).

Regarding `O=C(CC1(O)C(=O)Nc2c(Cl)cc(Cl)cc21)c1ccc(Cl)cc1` (configuration not stated), the growth inhibition in experiment [1] (setting [7]) is 0%; in experiment [1] (setting [8]) it was 87% (active); in experiment [1] (at 50.0 µM) it was 85% (active); in experiment [2] (setting [7]) it was -1%; in experiment [2] (setting [8]) it was 91% (active); in experiment [2] (at 50.0 µM), 70.3% (active). Further, the growth inhibition in experiment [3] (setting [7]) is 3%; in experiment [3] (setting [8]) it was 98% (active); in experiment [3] (at 50.0 µM) it was 81% (active); in experiment [4] (setting [7]) it was -3%; in experiment [4] (setting [8]), 96% (active); in experiment [4] (at 50.0 µM), 82.5% (active). Also, the growth inhibition in experiment [5] (setting [7]) was -3%; in experiment [5] (setting [8]), 93% (active); in experiment [5] (at 50.0 µM) it was 71.5% (active); in experiment [6] (setting [7]), -1%; in experiment [6] (setting [8]) it was 97% (active); in experiment [6] (at 50.0 µM), 93.8% (active).

For `COC(=O)Nc1nc2ccc(C(=O)c3ccccc3)cc2[nH]1`, the growth inhibition is 0% in experiment [1] (setting [7]); -9% in experiment [1] (setting [8]); 55% in experiment [1] (at 50.0 µM); 3% in experiment [2] (setting [7]); -7% in experiment [2] (setting [8]); 46.9% in experiment [2] (at 50.0 µM). Besides, the growth inhibition in experiment [3] (setting [7]) is -1%; in experiment [3] (setting [8]), -5%; in experiment [3] (at 50.0 µM), 43.8%; in experiment [4] (setting [7]), -1%; in experiment [4] (setting [8]), -24%; in experiment [4] (at 50.0 µM), 45%. Moreover, the growth inhibition in experiment [5] (setting [7]) is 10%; in experiment [5] (setting [8]) it was 16%; in experiment [5] (at 50.0 µM), 71.5% (active); in experiment [6] (setting [7]) it was 1%; in experiment [6] (setting [8]), 17%; in experiment [6] (at 50.0 µM), 67.5%.

With `c1ccc(C[n+]2cccc(-c3cc4ccccc4[nH]3)c2)cc1`, the growth inhibition in experiment [1] (setting [7]) is 12%; in experiment [1] (setting [8]) it was 14%; in experiment [1] (at 50.0 µM), -21.7%; in experiment [2] (setting [7]), 0%; in experiment [2] (setting [8]), -42%; in experiment [2] (at 50.0 µM) it was -24.6%. In addition, the growth inhibition in experiment [3] (setting [7]) was -9%; in experiment [3] (setting [8]), 17%; in experiment [3] (at 50.0 µM), -45.2%; in experiment [4] (setting [7]), -46%; in experiment [4] (setting [8]), -23%; in experiment [4] (at 50.0 µM) it was 77.3% (active). Further, the growth inhibition in experiment [5] (setting [7]) is -17%; in experiment [5] (setting [8]) it was -9%; in experiment [5] (at 50.0 µM) it was -43.5%; in experiment [6] (setting [7]) it was -1%; in experiment [6] (setting [8]), 13%; in experiment [6] (at 50.0 µM), -3.55%.

Turning to `Oc1c(Cl)cc(Cl)c2cccnc12`, the growth inhibition was 56% in experiment [1] (setting [7]); 96% (active) in experiment [1] (setting [8]); 98.8% (active) in experiment [1] (at 50.0 µM); 31% in experiment [2] (setting [7]); 98% (active) in experiment [2] (setting [8]); 99.2% (active) in experiment [2] (at 50.0 µM). Also, the growth inhibition was 21% in experiment [3] (setting [7]); 99% (active) in experiment [3] (setting [8]); 97.7% (active) in experiment [3] (at 50.0 µM); 27% in experiment [4] (setting [7]); 98% (active) in experiment [4] (setting [8]); 98.2% (active) in experiment [4] (at 50.0 µM). Also, the growth inhibition in experiment [5] (setting [7]) was 64%; in experiment [5] (setting [8]), 97% (active); in experiment [5] (at 50.0 µM), 98.5% (active); in experiment [6] (setting [7]) it was 43%; in experiment [6] (setting [8]), 98% (active); in experiment [6] (at 50.0 µM) it was 99% (active).
